Molecules are shown by their SMILES. Results filed as inconclusive are left out. Values without a mark were called inactive. Calls of active or inactive are those of the source. Calls come from the whole dose curve; as a rule, active = well fitted cell-killing curve with a large enough effect; inconclusive = small, poorly fitted or top-dose-only effect, or effect the other way; inactive = flat fitted curve, though single readings scatter.
% is set by controls: 0 for no effect and ±100 for the full control effect.

The experiment can be described thus: qHTS assay for cell viability of the p53RE-bla HCT-116 cell line (AID 743292). Note: nearly all actives have a fitted effect of over 55% in size. Conditions: p53RE-bla HCT-116 viability, ATP luminescence, 16 h; series mostly up to 95 µM; activity change, negative = cytotoxicity: at the top concentration. An outline of the steps: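 CellSensor p53RE-bla HCT-116 cells (4,000/well) pre-incubated 5 h at 37 C, then exposed to compounds in DMSO for 16 h at 37 C. Viability read as ATP content by CellTiter-Glo luminescence after 30 min at room temperature.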
For the compound `CC1(C)C(C=C(Cl)Cl)C1C(=O)OC(C#N)c1cccc(Oc2ccccc2)c1` (stereo unspecified), the “activity change, negative = cytotoxicity” value is -5.71%.

Consider `CCOC(=O)CC(SP(=S)(OC)OC)C(=O)OCC` (stereo unspecified), for which the Potency entry was “inactive”.

For the compound `C[C@]12CCC(=O)C=C1CC[C@@H]1[C@@H]2CC[C@@]2(C)[C@H]1CC[C@]2(C)O`, the “activity change, negative = cytotoxicity” value is 4.46%.

On to `COc1cc(OC)c(OC)cc1C=O`, for which the “activity change, negative = cytotoxicity” value was -8.12%.

Take `C[C@]1(O)CC[C@H]2[C@@H]3CCC4=CC(=O)CC[C@]4(C)[C@@]3(F)[C@@H](O)C[C@@]21C`: the “activity change, negative = cytotoxicity” value is 8.63%.

`O=C(O)CCCc1ccc(N(CCCl)CCCl)cc1`: the Potency entry is “inactive”.

Take `CC(C)NC(C)C`: the “activity change, negative = cytotoxicity” value is -0.268%.

On to `COP(=S)(OC)SCN1C(=O)c2ccccc2C1=O`, for which the “activity change, negative = cytotoxicity” value is 6.7%.

As for `O=P1(N(CCCl)CCCl)NCCCO1` (stereo unspecified), the Potency entry was “inactive”.

As for `Nc1ccccc1`, the “activity change, negative = cytotoxicity” value was 0.0959%.

For `Oc1ccc(Cl)cc1`, the “activity change, negative = cytotoxicity” value was -8.83%.

Consider `CC(C)c1cccc(C(C)C)c1O`, for which the “activity change, negative = cytotoxicity” value is 4.24%.

`CN1C[C@H](C(=O)N[C@]2(C)O[C@@]3(O)[C@@H]4CCCN4C(=O)[C@H](Cc4ccccc4)N3C2=O)C=C2c3cccc4[nH]cc(c34)C[C@H]21`: the Potency result is “inactive”.

Take `CCC(C)(C)c1ccc(O)cc1`: the Potency result is “inactive”.

Regarding `NCCc1ccc(O)cc1`, the “activity change, negative = cytotoxicity” value is 0.406%.

In the case of `COC(=O)C(c1ccccc1)C1CCCCN1` (stereo unspecified), the Potency entry is “inactive”.

For the compound `Nc1ccccc1C(=O)O`, the “activity change, negative = cytotoxicity” value is -9.62%.

With `C[C@]12CCC(=O)C=C1CC[C@@H]1[C@@H]2CC[C@]2(C)C(=O)CC[C@@H]12`, the Potency entry is “inactive”.

`CCCC(C)(COC(N)=O)COC(N)=O`: the Potency entry was “inactive”.

In the case of `O=C1c2ccccc2C(=O)C1C(=O)C(c1ccccc1)c1ccccc1`, the “activity change, negative = cytotoxicity” value is 0.325%.

As to `COP(=S)(OC)Oc1ccc(SC)c(C)c1`, the Potency result is “inactive”.
